# Test results: PubChem BioAssay AID777 (Sanford-Burnham Center for Chemical Genomics, 2007)
# Among all 96,000 compounds or so, about 19,000 (20%) were called active. These entries were drawn from the full list. Values without a mark were called inactive.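 How the source made its calls: active means blocking of liver enzyme CYP2C9 beyond about 50% at 5 µM (limit read from the data); inactive means the rest.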
# Target: Cytochrome P450 2C9 (Homo sapiens) (UniProt P11712)
# Test: blockers of cytochrome P450 2C9 activity – biochemical, luminescence, ADME assay, primary screen (AID 777)
# Details: CYP2C9 Supersomes, luciferin-H conversion, at 5 µM, active compounds read high
# Sequence of Cytochrome P450 2C9 (Homo sapiens) (P11712 whole entry, looked up): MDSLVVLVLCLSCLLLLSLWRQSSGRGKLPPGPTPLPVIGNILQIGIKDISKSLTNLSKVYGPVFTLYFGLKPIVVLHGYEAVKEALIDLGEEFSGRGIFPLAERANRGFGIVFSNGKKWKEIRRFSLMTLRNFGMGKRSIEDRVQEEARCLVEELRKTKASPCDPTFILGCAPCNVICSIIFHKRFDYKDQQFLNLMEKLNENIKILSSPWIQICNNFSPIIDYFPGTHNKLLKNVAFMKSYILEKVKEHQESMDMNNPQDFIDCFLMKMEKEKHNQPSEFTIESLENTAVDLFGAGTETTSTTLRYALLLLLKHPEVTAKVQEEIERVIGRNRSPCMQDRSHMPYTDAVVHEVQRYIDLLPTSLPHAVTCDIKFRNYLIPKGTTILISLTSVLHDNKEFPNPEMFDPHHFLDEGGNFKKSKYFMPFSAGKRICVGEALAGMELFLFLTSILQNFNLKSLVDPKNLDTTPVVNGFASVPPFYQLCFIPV
row,Structure (SMILES),inhibition
1,O=C(O)c1cscn1,-3.7%
2,CC1CN(c2cc(=O)n(-c3cccc(Br)c3)c(=O)[nH]2)CC(C)O1 (configuration not stated),-3.4%
3,O=C(c1ccccc1Oc1ccccc1)N1CCN(c2ccc(F)cc2)CC1,77% (active)
4,COc1cccc(C(=O)NNC(=O)c2ccccc2Br)c1,-182%
5,COc1ccc(C(=O)N(Cc2ccc(N(C)C)cc2)C2CCS(=O)(=O)C2)cc1 (configuration not stated),-2.3%
6,Cc1cc(C)c(OCC(=O)N/N=C/c2ccco2)c(C)c1,-17.6%
7,CCn1c(=N)c(S(=O)(=O)c2ccc(F)cc2)cc2c(=O)n3ccccc3nc21,-0.6%
8,O=C(Nc1cccnc1)c1noc2c1CCCCC2,33.5%
9,COC(=O)c1cc(Cl)c(NC(=O)c2ccco2)cc1OC,-135%
10,Cc1ccccc1CSCCNC(=O)c1ccc(N(C)S(=O)(=O)c2ccccc2)cc1,94.3% (active)
11,Cn1c(=O)c2[nH]c(NCC3CCCO3)nc2n(-c2ccccc2)c1=O (configuration not stated),10.1%
12,COc1ccc(Cc2nnc(NS(=O)(=O)Cc3ccccc3)s2)cc1,60.3% (active)
13,COc1cccc2cc(C(=O)N(C)C)c(=O)oc12,-103%
14,CCN(CC)c1nc(-c2ccccc2)cc(C(F)(F)F)c1C#N,89.5% (active)
15,O=C(O)C1CC=C(Cl)CC1C(=O)NCc1ccccc1 (configuration not stated),13.8%
16,CCN(CC)P(=O)(/C(Cl)=C\Nc1c(C)n(C)n(-c2ccccc2)c1=O)N(CC)CC,-8.4%
17,Cc1ccccc1-c1nc(CS(=O)(=O)CC(=O)N2CCc3ccccc3C2)c(C)o1,72.4% (active)
18,Cc1cccc(Cn2c(N3CCN(c4ccccc4)CC3)nc3c2c(=O)n(C)c(=O)n3C)c1,66.1% (active)
19,C=CCN(C(=O)Nc1ccc2oc(C)nc2c1)c1ccccc1,22.8%
20,CCCCN1C(=O)CC(N2CCOCC2)C1=O (configuration not stated),1.5%
21,C#CCSc1nnc(-c2sc3ccccc3c2Cl)o1,26.7%
22,COc1ccc(CCNC(=O)CN(c2ccccc2)S(C)(=O)=O)cc1OC,4.9%
23,Cc1cc(N/C=C\C(=O)c2ccc(Cl)c(Cl)c2)no1,7.8%
24,CCOc1ccc(Nc2oc(Cc3ccccc3)nc2C#N)cc1,78.1% (active)
25,O=C(CCN1C(=O)c2ccccc2C1=O)Nc1ccncc1,65.7% (active)
26,CCOC(=O)c1ccc(N2C(=O)CC(Sc3nc(O)c(CC)c(=O)[nH]3)C2=O)cc1 (configuration not stated),26.2%

row,Structure (SMILES),inhibition
1,Cc1c(C(=O)N2CCOCC2)[nH]c2ccc(OCc3ccccc3)cc12,72.7% (active)
2,COc1cc(C(=O)N2CCN(C/C=C/c3ccccc3)CC2)cc(OC)c1C,67.7% (active)
3,COc1ccc(S(=O)(=O)N2CCCC(C(=O)Nc3ccc(NC(=O)c4ccccn4)cc3)C2)cc1 (configuration not stated),-18.5%
4,O=C(Cn1nnc2ccccc2c1=O)Nc1cc(C(F)(F)F)ccc1N1CCOCC1,60.7% (active)
5,O=C(NCC1CCCO1)/C(=C\c1ccco1)NC(=O)c1ccccc1 (configuration not stated),-18.8%
6,O=C(O)CCC(=O)NCc1ccc2[nH]c3c(c2c1)CCCC3,-5.1%
7,CC(C)(C)NC(=O)C(c1ccco1)N(Cc1ccc2c(c1)OCO2)C(=O)Cn1nnc2ccccc21 (configuration not stated),16.8%
8,N#CC1=C(N)C(C#N)(C#N)[C@H](c2ccsc2)[C@H]2COCC=C12,61.4% (active)
9,Cc1cc(C)c2nc(N3CCCC3)c(C#N)cc2c1,9.6%
10,CS(=O)(=O)N(CC(=O)N1CCN(c2ccc(F)cc2)CC1)C1CCCCC1,21.6%
11,CC(=O)Nc1ccn(Cc2c(F)cccc2Cl)n1,6.2%
12,CC1=NN(C(C)C)C(=O)C1,12.8%
13,O=[N+]([O-])c1ccc(Oc2ccc(F)cc2Br)c2ccncc12,6.1%
14,OC(COc1cccc2ccccc12)CN1CCN(c2ccccn2)CC1 (configuration not stated),19.3%
15,CCOc1ccc(Nc2nc(Cc3nnc(SCC(=O)NC4CCCC4)n3C)cs2)cc1,65.6% (active)
16,CCCCNC(=O)C1CCCN(S(=O)(=O)c2ccc(S(=O)(=O)NCC(C)C)cc2)C1 (configuration not stated),46%
17,C[N+]1(CCNC(=O)/C=N/O)CCCCC1,5.6%
18,Cc1ccc(S(=O)(=O)NCC(=O)N2CCN(c3ccccn3)CC2)cc1,5.3%
19,O=C(Cc1ccc(-n2c(=O)c3sccc3n(Cc3ccc(F)cc3)c2=O)cc1)NCc1ccco1,69.5% (active)
20,COc1cc2[nH]c(=O)n(CCC(=O)NC3CCN(Cc4ccccc4)CC3)c(=O)c2cc1OC,-15.4%
21,CN(C)/C=C1/Nc2ccccc2C1=O,-8.2%
22,O=C(O)C1CCCN1S(=O)(=O)c1ccc2c(c1)CCC2 (configuration not stated),-48.8%
23,Cc1nn(-c2ncc(C(F)(F)F)cc2Cl)c(=O)n1-c1ccccc1,-45.3%
24,COc1ccccc1Cn1c(=S)[nH]c2cc(C(=O)N3CCN(C)CC3)ccc2c1=O,-2.6%
25,CCOC(=O)COc1ccc(Cl)cc1C1NC(=O)NC(C)=C1C(C)=O (configuration not stated),44.9%
26,CCNC(=O)CCc1nc(-c2ccc(C(C)(C)C)cc2)no1,-11.4%

row,Structure (SMILES),inhibition
1,FC(F)(F)c1cc(-c2ccco2)nc(NCc2ccc(Cl)cc2)n1,97.5% (active)
2,CCCCSc1nnc(-c2ccc(C)cc2)o1,31.3%
3,Cc1ccccc1C(=O)Nc1cccc(-c2nnc(SCC(=O)O)n2C)c1,-11.4%
4,COc1ccccc1N1CCN(C(=O)c2cc(-c3ccc(Br)cc3)on2)CC1,-12%
5,O=C(CN1CCSCC1)N/N=C/c1ccc(F)cc1F,7.6%
6,Cc1cc(C)cc(NC(=O)CSCc2cnn(-c3ccccc3)c2-n2cccc2)c1,44%
7,Cc1cc(NC(=O)CSc2nnc(-c3ccc(Cl)s3)o2)no1,18.4%
8,CC(C)C(C)NC(=O)COc1ncnc2ccccc12 (configuration not stated),14.1%
9,COc1cccc(N=c2oc3c(C)ncc(CO)c3cc2C(N)=O)c1,11.4%
10,COc1ccccc1C(=O)Nc1ccc(NC(=O)c2ccco2)c(C)c1,-177%
11,O=S(=O)(c1cccs1)N1CCc2ccccc2C1,-206%
12,O=C(NCc1cccnc1)c1cn(-c2ccccc2)nc1-c1cccs1,95.7% (active)
13,Cc1occc1C(=O)Nc1cccc(Cn2cccn2)c1,51.4% (active)
14,CCc1ccccc1N(CC(=O)N1CCN(c2ccccc2F)CC1)S(C)(=O)=O,2.9%
15,O=C(NC1CCN(Cc2ccccc2)CC1)c1ccccc1F,7.8%
16,O=C(Nc1cccc(Cl)c1)Nc1nnc(-c2ccccc2)o1,8.9%
17,CCOC(=O)N1CCN(C(c2cccnc2)c2ccc3cccnc3c2O)CC1 (configuration not stated),32.6%
18,O=C(N/N=C/c1ccc(O)cc1)/C(=C/c1ccc([N+](=O)[O-])cc1)NC(=O)c1ccccc1,-2.6%
19,CC(C)(C)c1cc(CN2CCN(CCC#N)CC2)cc(C(C)(C)C)c1O,4.9%
20,O=C(Nc1ccccc1Cl)O/N=C(/c1ccccc1)c1ccccn1,22.2%
21,CCOc1cccc(NC(=O)CC#N)c1,-19.3%
22,Cc1ccc(S(=O)(=O)NCc2cn3ccsc3n2)c(C)c1,21.3%
23,CCCOC(=O)CC1C(=O)NCCN1Cc1ccc(F)cc1 (configuration not stated),6.4%
24,CC(=O)N1CC2(C)CN(C(C)=O)CC(C)(C1)C2=O,-0.1%
25,CCc1ccc(/C=N/NC(=O)c2ccc(OC3CCCC3)cc2)s1,-41.1%
26,Cc1ccc(S(=O)(=O)N2CCC(C(=O)N[C@@H](C)C(=O)NCCc3ccccc3)CC2)cc1,-25.2%

row,Structure (SMILES),inhibition
1,CCc1ccc(N(CC)c2ncnc3nc[nH]c23)cc1,3.4%
2,O=C(Nc1ccccc1F)C1C2C=CC3(O2)C1C(=O)N(c1cccnc1)C3C(=O)NC1CCCCC1 (configuration not stated),-11.1%
3,CCOc1ccc(N(CC(=O)NCc2ccc(OC)cc2)S(=O)(=O)c2c(C)noc2C)cc1,3.9%
4,COc1ccc(Cc2nnc(SC)[nH]c2=O)cc1,37.8%
5,O=C1CCCc2c1nc(-c1cccc(Cl)c1)n2O,11.3%
6,CCN(CC)S(=O)(=O)c1ccc2c3c(cccc13)C(=O)S2,-46.8%
7,O=C(O)C1CCCCC1C(=O)Nc1ccc(Cl)cc1 (configuration not stated),9.3%
8,CCn1c(NCCc2ccc(OC)c(OC)c2)nc2c1c(=O)n(C)c(=O)n2C,12.4%
9,Cc1ccc(S(=O)(=O)NC(C)C(=O)Nc2ccccc2C(=O)N2CCCC2)cc1 (configuration not stated),44.1%
10,Cc1oc(-c2ccccc2Cl)[n+]([O-])c1C,7.1%
11,CSCCC(NC(N)=O)C(=O)N(C)CC(=O)Nc1ccc(C)cc1 (configuration not stated),-21.5%
12,Cc1cc(=O)oc(C)c1C(=O)Nc1cnc2ccccc2c1,10.5%
13,C/C(=N/NC(=O)c1cc(Cl)ccc1O)C12CC3CC(CC(C3)C1)C2,24.2%
14,Cc1cc(/C=C2/SC(=O)N(CC(=O)OC(C)C)C2=O)c(C)n1C,5.9%
15,c1ccc(-c2nnc(SCc3nc4ccccc4[nH]3)o2)cc1,50.9% (active)
16,Cc1cc(NS(=O)(=O)c2ccccc2)no1,12.3%
17,COc1ccc(CCNC(=O)CCCCn2c(=O)[nH]c3ccccc3c2=O)cc1OC,68.4% (active)
18,O=C(NCc1cccs1)c1ccc2c(c1)ncn2C1CCCC1,25.4%
19,CCNc1nc(N)nc(-c2cc(Cl)ccc2OC)n1,-0.8%
20,O=C(Nc1ccc(NC(=O)c2cccs2)cn1)c1ccco1,23.5%
21,O=C(/C=C/NNC(=O)c1cccc(Br)c1)c1ccccc1,76.7% (active)
22,O=S(=O)(Nc1ccc2nc(-c3ccco3)[nH]c2c1)c1ccccc1,85.2% (active)
23,Cc1cc2cc(CNC(=O)c3cccs3)ccc2[nH]1,60.2% (active)
24,CCOc1ccc(S(=O)(=O)NCCSc2ccccc2)cc1,75.7% (active)
